Experimental data: PubChem BioAssay AID2401 (Southern Research Specialized Biocontainment Screening …, 2010)
The campaign covered roughly 2,200 compounds. About 530 (24%) were called active. The list is a sample of the results. Measured potencies and affinities stand elsewhere. A number with no mark means an inactive call.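 How the source made its calls: active means inhibition above a set limit at one or more concentrations of the dose series; inactive means inhibition under that limit at every dose.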

test: nmpC-GFP reporter counter-screen in S. Typhimurium, dose response, counter-screen for PhoP regulon inhibitor project, Salmonella Typhimurium, GFP fluorescence (AID 2401); details: 4 h; series mostly up to 150 µM; inhibition: at the top concentration;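 further: S. typhimurium with Mg-insensitive nmpC-GFP reporter grown at 10 µM Mg2+; drop in reporter fluorescence reflects general culture growth inhibition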

Structure (SMILES) | inhibition [%]
Cc1ccc(-c2nc3ccccc3s2)cc1S(=O)(=O)N1CCCC1 | -16.7
CCOC(=O)Cc1ccc2sc(-c3ccccc3)nc2c1 | -22
COc1ccc(C2=NOC(C(=O)Nc3ccc(C)cc3)C2)cc1OC (stereo not drawn) | 2.64
COc1cccc(C2CC(c3ccccc3OC)n3nc(N)nc3N2)c1 (stereo not drawn) | -20.8
CCCc1cc(C(=O)NNC(=S)NC(C)c2ccccc2)cs1 (stereo not drawn) | -35.7
Cc1ccc(-n2sc3ccccc3c2=O)cc1S(=O)(=O)N1CCCCC1 | 8.77
CCNC(=O)COC(=O)CCC(=O)c1cccs1 | -7.69
FC(F)(F)c1cc(C(F)(F)F)c2ccc(Oc3ccccc3)nc2n1 | 9.05
O=C(Cc1ccccc1)NCc1ccc(F)cc1 | -30.9
Fc1ccccc1COc1ccc(Br)cc1CNCc1ccncc1 | 1.55
O=C(Nc1ccc(S(=O)(=O)Nc2nccs2)cc1)c1cc(-c2ccccc2)nc2ccccc12 | 4.41
COc1ccc(C(C)=O)c2c(O)cccc12 | 4.56
CC1(C)CC(=O)C2=C(C1)OC1=C(C(=O)CC(C)(C)C1)C2c1ccc(O)cc1O | 9.69
c1ccc(-n2cnc3cc(NCc4ccccn4)ccc32)cc1 | -4.69
CCOC(=O)C1(S(=O)(=O)c2ccccc2)CCN(Cc2ccc(Cl)cc2)CC1 | 5.17
O=C(Nc1ccc2c(c1)oc1ccccc12)N1CCOCC1 | -7.09
CCOc1ccccc1OCC(=O)Nc1ccc(S(=O)(=O)Nc2nc(C)cc(C)n2)cc1 | -11.6
Cc1ccc(SC(c2ccc(C)cc2)C(Cn2cncn2)C(=O)c2ccccc2)cc1 (stereo not drawn) | -15.4
CN(C)c1nc(N)nc(Cn2ccnc2)n1 | -5.04
N/C(=N\OC(=O)c1cccs1)C1(c2ccc(Cl)cc2Cl)CC1 | -14.9
COc1cc(C2Nc3cccc4cccc(c34)N2)cc(OC)c1O | 23.9
C=CCc1ccccc1OCC(O)CN1CCN(CCN2C(=O)c3cccc4cccc(c34)C2=O)CC1 (stereo not drawn) | 1.41
COc1cccc(C2CC(=O)Nc3cc(OC)c(OC)c(OC)c32)c1OC (stereo not drawn) | -6.54
C=C(C)Cn1c(CCn2c3ccccc3c3ccccc32)n[nH]c1=S | 4.79
CN(C(=O)c1cccc(C#N)c1)c1nnc(-c2cnccn2)s1 | 1.99

Structure (SMILES) | inhibition [%]
Cn1c(CC(=O)Nc2ccc(Cl)c(Cl)c2)nnc1SCC(=O)Nc1nccs1 | -37.2
Cc1cc2ncn(CC(O)COc3cccc(C(=O)O)c3)c2cc1C (stereo not drawn) | -28.7
N#Cc1c(N)nc(SCC(=O)NC2CCCCC2)c(C#N)c1-c1ccc(Cl)cc1 | -24.1
Fc1cccc(NCc2cn3ccccc3n2)c1 | 23.2
O=S(=O)(c1ccc(N2CCCC2c2nc3ccccc3s2)nc1)N1CCOCC1 (stereo not drawn) | -14.8
Nc1nnc(Sc2ccc(Cl)cc2[N+](=O)[O-])s1 | -0.98
C(=C\c1ccccc1)/C=N/Nc1nc2ccccc2[nH]1 | 19.1
C#CCn1cc(/C=N/Nc2nc3ccccc3[nH]2)c2ccccc21 | 31.1
CCN(CC)c1ccc(/C=N/NC(=S)NCc2ccccc2)c(O)c1 | 9.66
CN(c1cccc(Cl)c1)S(=O)(=O)c1cccc(C(=O)Nc2nc3ccccc3[nH]2)c1 | 16.2
COc1ccc(/C=C/c2nc3ccccc3n2Cc2ccccc2OC)cc1 | -5.49
COc1ccccc1NC(=O)Cn1nnc(-c2ccccc2NC(=O)c2cccs2)n1 | -10.7
COC(=O)CSc1nnc(-c2ccco2)n1Cc1ccco1 | -13.6
Cc1cccc(-n2nc3c(c2NC(=O)c2ccco2)CSC3)c1C | -29.7
O=C(C[n+]1cc(-c2ccccc2)n2c1CCCCC2)c1ccc(Cl)cc1 | -22.6
C/C(=N/Nc1nc(-c2ccc(Cl)cc2)cs1)c1cccs1 | -20.6
CCN(CC)CC(=O)Nc1nc(-c2ccc(Cl)cc2)cs1 | -3.92
COc1ccc(OC)c(NC(=S)NCCCN2CCOCC2)c1 | -26.6
CN(CCNS(=O)(=O)c1ccc2c(c1)oc(=O)n2C)Cc1ccccc1 | 14.6
Cc1cc(C)c(C#N)c(SCC(O)CS(=O)(=O)Cc2ccccc2)n1 (stereo not drawn) | -4.96
O=C(CSC1CCCCC1)Nc1ccccc1Br | -14.2
Cc1ccc(C(=O)Oc2ccc(C(=O)COC(=O)c3cnccn3)cc2)cc1 | -20.6
O=C(NC1CCCCC1)C(c1ccncc1)N(Cc1ccccc1)C(=O)c1ccc(-c2ccccc2)[nH]1 (stereo not drawn) | 8.67
Clc1ccccc1OCCn1ccnc1 | -11.3
Cc1ccc(C(=O)NCc2ccc(Cl)cc2)o1 | 15.7

Structure (SMILES) | inhibition [%]
S=C(Nc1ccc2snnc2c1)N1CCN(c2ccccn2)CC1 | 34.2
CC1CN(C(=O)CCc2ccccc2)C(C)CN1C(=O)CCc1ccccc1 (stereo not drawn) | 1.08
O=C(NC(NC(=S)Nc1ccc(Cl)cc1)C(Cl)(Cl)Cl)c1ccco1 (stereo not drawn) | -30.7
Cc1ccc(NC(=S)NC(NC(=O)c2ccco2)C(Cl)(Cl)Cl)cc1 (stereo not drawn) | 12.3
O=c1c(Br)c(Br)cnn1-c1ccccc1 | 26.3
Clc1ccc(-c2csc3ncnc(N4CCc5ccccc5C4)c23)cc1 | -19.2
CCOC(=O)c1sc2nccc(N(C)C)c2c1N=CNOCc1c(F)cccc1Cl | 0.78
Cc1ccc2cccnc2c1NC(=S)NC(=O)c1ccccc1 | 3.45
CCCCCn1c(C(C)NC(=O)CCC)nc2ccccc21 (stereo not drawn) | 4.48
O=C(NC(c1ccc(Cl)cc1)c1c(O)ccc2ccccc12)c1ccccc1 (stereo not drawn) | -14.6
O=C(Cc1ccccc1)NC1c2ccccc2-c2ccccc21 | -12.7
O=C(CSc1nnc(-c2ccc(O)cc2)n1-c1ccccc1)CC(=O)Nc1ccccc1 | 15.1
O=C(OCC1COc2ccccc2O1)c1ccccc1F (stereo not drawn) | -18.5
CC1=C(C(=O)OCC2CCCO2)C(c2cccc(C(F)(F)F)c2)C2=C(CC(c3ccco3)CC2=O)N1 (stereo not drawn) | -25.9
O=S(=O)(Nc1ccc(Cc2ccncc2)cc1)c1ccc(Br)s1 | -31.1
Cn1ncc(N=Cc2ccccc2O)c1C(=O)Nc1ccccc1 | 8.45
N#CC1=C(N)Oc2c(O)cc3ccccc3c2C1c1ccsc1 (stereo not drawn) | -14.3
O=C(CSCc1ccccc1)Nc1ccc2c(c1)OCO2 | -7.93
CCOc1cc(CNn2cnnc2)ccc1OCC(=O)NC1CCCCC1 | -8.61
O=C(CCCNS(=O)(=O)c1ccccc1)NCc1ccco1 | -22.5
Cc1ccc(C(=O)Nc2ccc3c(c2)OCO3)o1 | 18.3
Clc1ccc(C[n+]2cc(-c3ccc(Cl)cc3)n3c2CCC3)cc1 | 36.7
Clc1ccc(-c2cnc3n2CCC3)cc1 | 15
